From PubChem BioAssay (NCI)
Compounds without any hit were thinned out: in the full panel of roughly 79,000, 15% have a hit. Activity calls are given as the source filed them. No stated cut-off is given here; in the data, active means growth inhibition above about 70%; inactive means the rest.

Legend:
[1] = NCI Yeast Anticancer Drug Screen. Data for the rad52 strain (AID 147);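 further: 0% = growth of vehicle-treated control cultures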; settings: S. cerevisiae rad52 mutant growth inhibition, hits give high values
Method in brief: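 Compounds are applied to a genetically defined yeast strain lacking normal DNA damage repair, and inhibition of growth is expressed relative to cultures given vehicle only.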

[2] = NCI Yeast Anticancer Drug Screen. Data for the wt1 strain (AID 149);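 further: 0% = growth of vehicle-treated wt1 cultures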; settings: S. cerevisiae wt1 strain (SPY 50644) growth inhibition, hits give high values
Method in brief: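 The wt1 strain was treated with compounds, and growth was compared with vehicle-treated cultures to give inhibition.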

[3] = NCI Yeast Anticancer Drug Screen. Data for the rad50EPP+ strain (AID 151);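 further: 0% = growth of vehicle-treated control cultures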; settings: S. cerevisiae rad50 mutant strain, hits give high values
Method in brief: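 Compounds were applied to the rad50EPP+ yeast strain, which bears a defined DNA repair alteration, and growth inhibition was determined relative to vehicle-treated cultures.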

[4] = NCI Yeast Anticancer Drug Screen. Data for the rad50 strain (AID 155);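 further: 0% = growth of vehicle-only cultures of the same strain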; settings: S. cerevisiae rad50 strain growth inhibition, hits give high values
Method in brief: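 Cells are treated with compound, grown, and their growth is then scored against vehicle-only cultures of the same repair-deficient yeast strain.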

[5] = NCI Yeast Anticancer Drug Screen. Data for the mec2-1 strain (AID 157); settings: S. cerevisiae mec2-1 strain, hits give high values
Method in brief: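 Strain: mec2-1 (DNA repair/cell cycle alteration). Compound exposure, then growth measured; inhibition expressed relative to vehicle.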

[6] = NCI Yeast Anticancer Drug Screen. Data for the rad14 strain (AID 159);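 further: 0% = growth of vehicle-treated control cultures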; settings: S. cerevisiae rad14 strain growth inhibition, hits give high values
Method in brief: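 Readout: yeast growth inhibition, referenced to vehicle-only cultures. Strain bears a defined alteration in DNA damage repair.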

[7] = NCI Yeast Anticancer Drug Screen. Data for the sgs1 mgt1 strain (AID 161);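 further: 0% = growth of cultures given vehicle only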; settings: S. cerevisiae sgs1 mgt1 strain, hits give high values
Method in brief: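 Mutant yeast exposed to compound; growth scored against vehicle-only wells.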

[8] = NCI Yeast Anticancer Drug Screen. Data for the CLN2oe strain (AID 163);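 further: 0% = growth of vehicle-only control cultures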; settings: S. cerevisiae CLN2oe strain, hits give high values
Method in brief: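 Growth of a genetically modified yeast strain is measured after compound exposure and compared with cultures given vehicle alone.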

[9] = NCI Yeast Anticancer Drug Screen. Data for the cln2 rad14 strain (AID 165);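 further: 0% = growth equal to vehicle treated cultures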; settings: S. cerevisiae cln2 rad14 strain, hits give high values
Method in brief: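 Compounds are applied to the cln2 rad14 yeast strain, and growth is then compared with that of vehicle-treated cultures to give inhibition.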

[10] = NCI Yeast Anticancer Drug Screen. Data for the bub3 strain (AID 167); settings: S. cerevisiae bub3 mutant strain, hits give high values
Method in brief: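 Part of a panel of yeast mutants defective in DNA damage repair or cell cycle regulation. Each strain is grown with compound, and inhibition is calculated relative to solvent-treated cultures.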

[11] = NCI Yeast Anticancer Drug Screen. Data for the wt2 strain (AID 169);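 further: 0% = growth of vehicle-treated yeast cultures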; settings: S. cerevisiae wt2 strain growth inhibition, hits give high values
Method in brief: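 This strain belongs to a panel of yeast strains with defined genetic alterations in DNA damage repair or cell cycle control. Compounds are applied, and growth inhibition is measured against vehicle-treated cultures.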

[12] = NCI Yeast Anticancer Drug Screen. Data for the mlh1 strain (AID 171);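 further: 0% = growth of vehicle-treated control cultures of the same strain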; settings: S. cerevisiae mlh1 strain growth inhibition, hits give high values
Method in brief: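 Growth of the mutant yeast strain after compound exposure, expressed as inhibition relative to vehicle-only controls.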

[13] = NCI Yeast Anticancer Drug Screen. Data for the mlh1 rad18 strain (AID 175); settings: S. cerevisiae mlh1 rad18 strain growth inhibition, hits give high values
Method in brief: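 Read-out is yeast growth inhibition, calculated against vehicle-only controls. The compound was applied to a strain engineered with DNA damage repair alterations.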

[14] = NCI Yeast Anticancer Drug Screen. Data for the rad18 strain (AID 177); settings: S. cerevisiae rad18 mutant growth inhibition, hits give high values
Method in brief: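 Growth of the mutant yeast strain after compound exposure, normalised to vehicle-only cultures.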

[15] = NCI Yeast Anticancer Drug Screen. Data for the sgs1 strain (AID 173);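 further: 0% = growth of vehicle-only control cultures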; settings: S. cerevisiae sgs1 mutant, hits give high values
Method in brief: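 Growth of a yeast strain bearing a defined genetic alteration is measured after compound treatment. Inhibition is expressed relative to vehicle-only controls.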

[16] = at 5.0 µM (retest, dose inferred, filed as 0.5)
[17] = at 50.0 µM (retest, dose inferred, filed as 5.0)

Measured: growth inhibition

CCc1c(Cl)c(C)c(Cl)c(O)c1Cl
active: [1]; at 33.0 µM 97% | [1]; at 100.0 µM 99% | [2]; at 33.0 µM 93% | [2]; at 100.0 µM 98% | [3]; at 33.0 µM 87% | [3]; at 100.0 µM 96% | [4]; at 33.0 µM 96% | [4]; [17] 98% | [4]; at 50.0 µM 92% | [4]; at 100.0 µM 99% | [5]; at 33.0 µM 95% | [5]; [17] 98% | [5]; at 50.0 µM 93.3% | [5]; at 100.0 µM 97% | [6]; at 33.0 µM 98% | [6]; at 100.0 µM 99% | [7]; [17] 97% | [7]; at 50.0 µM 93.8% | [8]; at 33.0 µM 90% | [8]; at 100.0 µM 99% | [9]; [17] 98% | [9]; at 50.0 µM 92.8% | [10]; at 33.0 µM 96% | [10]; [17] 98% | [10]; at 50.0 µM 92.9% | [10]; at 100.0 µM 99% | [11]; at 33.0 µM 97% | [11]; at 100.0 µM 99% | [12]; at 33.0 µM 95% | [12]; at 100.0 µM 99% | [13]; [17] 98% | [13]; at 50.0 µM 92% | [14]; at 33.0 µM 96% | [14]; at 100.0 µM 99%
inactive: [1]; at 1.2 µM -22% | [1]; at 3.7 µM -30% | [1]; at 11.0 µM -9% | [2]; at 1.2 µM -27% | [2]; at 3.7 µM -25% | [2]; at 11.0 µM 1% | [3]; at 1.2 µM -7% | [3]; at 3.7 µM 0% | [3]; at 11.0 µM 32% | [4]; at 1.2 µM -11% | [4]; at 3.7 µM -28% | [4]; [16] 57% | [4]; at 11.0 µM 6% | [5]; at 1.2 µM -28% | [5]; at 3.7 µM -12% | [5]; [16] 61% | [5]; at 11.0 µM 2% | [6]; at 1.2 µM -11% | [6]; at 3.7 µM -12% | [6]; at 11.0 µM 10% | [7]; [16] -16% | [8]; at 1.2 µM 13% | [8]; at 3.7 µM 17% | [8]; at 11.0 µM 11% | [9]; [16] 38% | [10]; at 1.2 µM 1% | [10]; at 3.7 µM -4% | [10]; [16] 16% | [10]; at 11.0 µM 5% | [11]; at 1.2 µM -8% | [11]; at 3.7 µM -12% | [11]; at 11.0 µM 2% | [12]; at 1.2 µM -12% | [12]; at 3.7 µM -8% | [12]; at 11.0 µM 7% | [13]; [16] 38% | [14]; at 1.2 µM -19% | [14]; at 3.7 µM -32% | [14]; at 11.0 µM -19%

COC(=O)C1=C(C(=O)OC)CC(n2nnc(C(=O)OC)c2C(=O)OC)=CC1
inactive: [1]; at 1.2 µM -1% | [1]; at 3.7 µM 1% | [1]; at 11.0 µM 2% | [1]; at 33.0 µM 0% | [1]; at 100.0 µM -2% | [2]; at 1.2 µM 0% | [2]; at 3.7 µM 0% | [2]; at 11.0 µM -1% | [2]; at 33.0 µM -1% | [2]; at 100.0 µM -2% | [3]; at 1.2 µM -2% | [3]; at 3.7 µM -2% | [3]; at 11.0 µM -3% | [3]; at 33.0 µM -3% | [3]; at 100.0 µM 1% | [4]; at 1.2 µM -1% | [4]; at 3.7 µM -3% | [4]; [16] -1% | [4]; at 11.0 µM -3% | [4]; at 33.0 µM -2% | [4]; [17] 0% | [4]; at 50.0 µM 43.4% | [4]; at 100.0 µM -4% | [5]; at 1.2 µM -4% | [5]; at 3.7 µM -6% | [5]; [16] -1% | [5]; at 11.0 µM -5% | [5]; at 33.0 µM -4% | [5]; [17] -1% | [5]; at 50.0 µM 1.2% | [5]; at 100.0 µM -9% | [6]; at 1.2 µM 0% | [6]; at 3.7 µM 3% | [6]; at 11.0 µM 4% | [6]; at 33.0 µM 3% | [6]; at 100.0 µM 1% | [7]; [16] 6% | [7]; [17] -6% | [7]; at 50.0 µM 0.5% | [8]; at 1.2 µM -7% | [8]; at 3.7 µM -3% | [8]; at 11.0 µM -4% | [8]; at 33.0 µM -1% | [8]; at 100.0 µM -7% | [9]; [16] -2% | [9]; [17] -2% | [9]; at 50.0 µM -9.5% | [10]; at 1.2 µM -4% | [10]; at 3.7 µM -4% | [10]; [16] -1% | [10]; at 11.0 µM -3% | [10]; at 33.0 µM -6% | [10]; [17] 1% | [10]; at 50.0 µM -4.1% | [10]; at 100.0 µM -2% | [11]; at 1.2 µM -1% | [11]; at 3.7 µM -2% | [11]; at 11.0 µM -1% | [11]; at 33.0 µM -2% | [11]; at 100.0 µM -3% | [12]; at 1.2 µM -1% | [12]; at 3.7 µM -2% | [12]; at 11.0 µM -2% | [12]; at 33.0 µM -1% | [12]; at 100.0 µM -3% | [15]; at 1.2 µM -1% | [15]; at 3.7 µM -1% | [15]; at 11.0 µM -2% | [15]; at 33.0 µM -2% | [15]; at 100.0 µM 0% | [13]; [16] -2% | [13]; [17] 44% | [13]; at 50.0 µM 4.4% | [14]; at 1.2 µM 0% | [14]; at 3.7 µM 1% | [14]; at 11.0 µM 0% | [14]; at 33.0 µM -1% | [14]; at 100.0 µM 1%
